These results are taken from publication PMC9574860, “Chemical Toolkit for PARK7: Potent, Selective, and High-Throughput” (Journal of Medicinal Chemistry, 2022).

About 400 (5.1%) of roughly 7,900 compounds showed an effect of 50% or more. What follows is part of a selection rich in strong results, with near analogues and random picks from the rest.

Chain of Parkinson's disease protein 7 (PARK7/DJ1) (Q99497 whole entry, looked up, the tested form may be a part): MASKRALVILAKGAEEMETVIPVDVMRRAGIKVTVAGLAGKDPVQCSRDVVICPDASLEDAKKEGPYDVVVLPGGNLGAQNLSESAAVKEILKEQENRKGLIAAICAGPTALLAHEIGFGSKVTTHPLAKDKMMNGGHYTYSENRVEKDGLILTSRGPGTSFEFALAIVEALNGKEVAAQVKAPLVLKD

The experiment addresses Parkinson's disease protein 7 (PARK7/DJ1) (human, UniProt Q99497). Briefly: primary screen, percent inhibition; read as competition with a fluorescent probe by fluorescence polarization; higher = more effect of the substance. Conditions: 100 µM. In outline: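 Fluorescence-polarization probe displacement (JYQ-107, 20 nM final, 2 h) after 2 h preincubation of PARK7 (0.2 μM final) with each fragment at 100 μM final. Read-out ex/em 480/520 nm; remaining activity derived from FP signal loss relative to reference controls.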
`Cc1n[nH]c(C)c1CNc1ccc(Cl)c(C#N)n1`: the Inhibition % amounted to 1.98%.
With `C=CC(=O)NC1CCCN(c2ncccn2)C1` (stereo not shown), the Inhibition % worked out at 4.88%.
The value for `CCN(Cc1ccc(Br)s1)C(=O)CCl` was 12.9%; that for `CCC(=O)Nc1ccc(C(=O)CCl)cc1` was 4.09%.
The value for `Cc1ccn(S(=O)(=O)c2ccc(F)c(C)c2)n1` was 6.8%.
For `CCn1ncc(C(=O)CCl)n1` the value was 87.8%; for `COc1ccc(NS(=O)(=O)C=Cc2ccccc2)cn1`, 59.9%.
For `CC1CC(C)CC2(C1)NC(=O)N(CCC1OCCO1)C2=O` (stereo not shown), the Inhibition % turned out to be 2.2%.
On to `N#Cc1cccc(S(=O)(=O)F)c1`, for which the Inhibition % was determined as 97.3%.
In the case of `Cn1c(SC2CCOC2=O)nc2ccccc21` (stereo not shown), the Inhibition % is 12%.
Turning to `CN(C)c1ccc(NS(=O)(=O)C=Cc2ccccc2)cn1`, the Inhibition % was determined as 69.9%.
On to `C=CC(=O)N(Cc1ccccc1)c1cnn(C)c1`, for which the Inhibition % came out at 29.9%.
On to `C=CC(=O)N1C[C@H](F)C[C@H]1C(=O)N1CCOCC1`, for which the Inhibition % worked out at 10.5%.
For `C=CC(=O)N1CCOc2ccccc21` the value was 9.1%.
On to `N#Cc1nccn1Cc1cc(F)cc(F)c1`, for which the Inhibition % amounted to 5.08%.
For `CC1(CO)CCCC1Nc1ccc(C#N)nc1` (stereo not shown) the value was 6.61%; for `NS(=O)(=O)c1ccc(NC(=O)CCl)cc1`, 69.2%; for `CCc1ccc(B2OC(C)(C)C(C)(C)O2)n1C(=O)OC(C)(C)C`, 5.89%.
As for `CC1(C)OB(c2ccc(C(F)C(F)(F)F)cc2)OC1(C)C` (stereo not shown), the Inhibition % was determined as 3.09%.
For `NC(=O)C1CCCCN1C(=O)CCl` (stereo not shown) the value was 12.3%; for `C=CC(=O)NC1CCCC1C(=O)NC` (stereo not shown), 9%.
On to `O=C1CN(C(=O)CCl)c2ccccc2N1`, for which the Inhibition % turned out to be 56.7%.
Take `N#Cc1nc(F)ccc1O`: the Inhibition % was determined as 55.2%.
For `COc1cc2c(cc1NC(=O)CCl)oc1ccccc12`, the Inhibition % is given as 4.67%.
Turning to `N#Cc1ncccc1N1CCc2ccccc2C1`, the Inhibition % was 26.9%.
As to `Cn1cccc1C(=O)CCl`, the Inhibition % came out at 8.03%.
For `NC(=O)COc1ccc(C(=O)CCl)cc1` the value was 5.31%; for `COc1nc(C)ccc1C(=O)Nc1cccc(S(=O)(=O)F)c1`, 11.7%; for `CN(C)c1nccc(CNCc2ccc(B(O)O)cc2)n1`, -0.514%.
Turning to `O=c1onc(-c2ncccn2)n1Cc1ccc(Cl)s1`, the Inhibition % is given as 2.32%.
For `COC(=O)c1ccccc1S(=O)(=O)F` the value was 52.5%; for `Sc1nc2ccccc2nc1S`, 8.25%; for `Cc1cc(C(=O)Cn2cnc(C#N)n2)c(C)n1C1CC1`, 17.1%.
For `O=C(CCl)N1CCN(C(=O)Nc2ccccc2)CC1` the value was 64.2%; for `O=C(Nc1cccc(S(=O)(=O)F)c1)C1CCCC1`, 99.8%.
The value for `O=S(=O)(F)c1ccc(S(=O)(=O)Nc2ccnnc2)cc1` was 8.23%.
For the compound `C=CC(=O)N[C@@H]1C=C[C@H](CO)C1`, the Inhibition % is recorded as 8.28%.
For the compound `N#Cc1ncccc1OCCc1ccccc1`, the Inhibition % stood at 13.6%.
For `COc1ccc(C(=O)CCl)c2c1C(=O)CO2` the value was 64.2%.
`Cn1cc(B2OC(C)(C)C(C)(C)O2)cn1`: the Inhibition % was determined as 4.89%.
Turning to `O=C(O)C=CC(=O)Nc1ccc(F)cc1`, the Inhibition % was determined as 7.34%.
For `N#CC(=Cc1ccc(N2CCOCC2)cc1)C(N)=O` the value was 12.7%; for `CN1Cc2cc(C(=O)CCl)ccc2NC1=O`, 11.5%; for `CC1(C)OB(c2ccc3ccc(N)cc3c2)OC1(C)C`, 86.8%.
On to `Cc1cc(SC#N)cc(C)c1NC(=O)CCl`, for which the Inhibition % came to 4.28%.
For `O=C(O)CN1C(=O)CSC1=O` the value was 17.6%; for `N#Cc1ccnc2ccnn12`, 4.63%; for `O=C(Nc1ccccc1)C1CCN(C(=O)CCl)CC1`, 12.6%.
`CC(CC(O)c1ccccc1)NC(=O)c1cccnc1S` (stereo not shown): the Inhibition % is listed as 5.61%.
The value for `NS(=O)(=O)c1cccc(NC(=O)CCl)c1` was 14.7%; that for `O=C(CCl)Nc1nc(-c2ccco2)cs1` was 21.8%; that for `O=S(=O)(F)CCSc1nnc2sc3ccccc3n12` was 7.67%.
The value for `C=CC(=O)Nc1ccc2nc(C(F)(F)F)oc2c1` was 20.1%.
The value for `O=C(CCl)N(C1CC1)C1CCS(=O)(=O)C1` (stereo not shown) was 5.73%; that for `C=CC(=O)NCc1noc2c1CCCC2` was 4.47%.
As to `Nc1cc(N)nc(S)n1`, the Inhibition % is given as 6.46%.
The value for `O=C(CCl)Nc1cccc(C(=O)N2CCSCC2)c1` was 6.3%; that for `CN(Cc1cccc(C(F)(F)F)c1)C(=O)CCl` was 37.1%.
For `Cc1ccccc1OCC1CO1` (stereo not shown) the value was 13.4%; for `CN(Cc1ncnn1C)S(=O)(=O)C=Cc1ccccc1`, 3.12%.
The value for `CC1(C)OB(c2ccc3ccoc3c2)OC1(C)C` was 9.89%; that for `O=S(=O)(F)c1ccc(Cl)c(S(=O)(=O)F)c1` was -3.28%; that for `C=CC(=O)N1CCN(c2ccc(C)o2)C(=O)C1` was 5.39%.
On to `O=C1CCC(=O)N1CC(=O)N1CCCc2ccccc21`, for which the Inhibition % is 10.8%.
For `C=CC(=O)NC1COc2c(C)cccc2C1` (stereo not shown) the value was 10.9%.
Turning to `Cl.O=C(CCl)c1csc(N2CCCCC2)n1`, the Inhibition % worked out at 2.02%.
The value for `C=CC(=O)N1CC(C)(C)C1c1cccs1` (stereo not shown) was 8.35%; that for `CC1(C)OB(c2ccc3c(c2)NC(=O)C3)OC1(C)C` was 27.3%; that for `C=CC(=O)N1CCCCC1c1noc(C)n1` (stereo not shown) was 3.88%.
The value for `CN(CC(=O)Nc1ccccc1C(F)(F)F)C(=O)CCl` was 17.5%; that for `C=CC(=O)NCC1CCCSC1` (stereo not shown) was 13.8%.
For `CC1CCC2(CC1)NC(=O)N(CC=CCl)C2=O` (stereo not shown) the value was -0.501%.
With `C=CC(=O)Nc1ccc2sncc2c1`, the Inhibition % is reported as 97.4%.
Turning to `Cc1ccc(NC(=O)CN(C)C(=O)CCl)cc1`, the Inhibition % turned out to be 96.5%.
Consider `Cc1cccnc1S`, for which the Inhibition % worked out at 12.6%.
With `O=C(O)c1cccc(NS(=O)(=O)C=Cc2ccccc2)c1`, the Inhibition % was -0.0382%.
The value for `O=C(CCl)NC(=O)Nc1ccc2c(c1)OCCO2` was 7.05%; that for `Cc1cc(CN(C)c2ccc(C#N)nc2)no1` was -2.05%; that for `CC1CCCCC1NC(=O)Cn1cnc(C#N)n1` (stereo not shown) was 5.45%.
For `CCN(C(=O)Cn1cnc(C#N)n1)C1=CCCCC1` the value was 6.47%.
With `CCOc1ccc(C(=O)CCl)cc1`, the Inhibition % was 84.9%.
The value for `COCC1(C(=O)Nc2cccc(S(=O)(=O)F)c2)CCCC1` was 94.3%.
For `O=C(CCCl)Nc1cccc(F)c1` the value was 5.31%; for `NCC1CCCCN1C(=O)C=Cc1ccccn1` (stereo not shown), 1.06%.
The value for `CCCC(C#N)NS(=O)(=O)c1ccc(S(=O)(=O)F)cc1` (stereo not shown) was 33.3%; that for `O=c1onc(-c2cnccn2)n1Cc1cccc(F)c1` was -2.87%; that for `CN(CCOc1ccccc1F)C(=O)CCl` was 94.1%.
`C=CC(=O)NCCC1CCOC1` (stereo not shown): the Inhibition % amounted to 4.58%.
The value for `CN1CCN(c2cccc(C#N)n2)CC1` was 5.08%; that for `O=C(O)c1cccc(CS)c1` was 30.4%; that for `O=C(C1CCOCC1)N1CCCCC1CCS(=O)(=O)F` (stereo not shown) was 82.4%.
As to `O=C1CN=C(S)N1c1ccccc1Cl`, the Inhibition % is 5.52%.
The value for `C=CC(=O)NCC1CCSCC1` was 2.54%; that for `O=C(O)Cc1ccc(CS)cc1` was 58.7%.
Turning to `C=CC(=O)N1CCN(c2c(F)cccc2OC)CC1`, the Inhibition % is recorded as 12%.
For `C=CC(=O)Nc1ccc(C)cn1` the value was 0.151%; for `O=C1OCCC1N1CC=C(c2c[nH]c3ccccc23)CC1` (stereo not shown), 4.4%.
The value for `C=CC(=O)NC1CCCCNC1=O` (stereo not shown) was 3.54%; that for `O=c1[nH]c(=O)n(C2CC2)c2nc(C3CC3)nc(S)c12` was 3.15%; that for `COc1ccc(NC(=O)C(C#N)=Cc2ccco2)cn1` was 10.5%.
For `Cc1nccc(NS(=O)(=O)c2ccc(S(=O)(=O)F)cc2)n1` the value was 57.9%.
With `CCOc1cc(S(=O)(=O)n2ccc(C)n2)ccc1Cl`, the Inhibition % is recorded as 2.71%.
With `CC(=O)N1CCN(C(=O)C=Cc2c(C)nn(C)c2Cl)CC1`, the Inhibition % was 8.55%.
On to `Cn1c(=O)ccn(CC(=O)Nc2cccc(S(=O)(=O)F)c2)c1=O`, for which the Inhibition % worked out at 99.6%.
As for `C=CC(=O)NCc1cnn2ccccc12`, the Inhibition % is listed as 19.8%.
For `O=C(CCl)Nc1ccc(F)cc1` the value was 25.3%; for `CN(C)S(=O)(=O)c1ccc(S)nc1`, 31.2%.
Take `C=CC(=O)NC1COc2cc(Cl)ccc2C1` (stereo not shown): the Inhibition % stood at 6.51%.
For `COc1ccccc1NS(=O)(=O)C=Cc1ccccc1`, the Inhibition % is recorded as 7.7%.
The value for `C=CC(=O)N1CC(C)OC(C(F)(F)F)C1` (stereo not shown) was 14.7%.
As for `O=C(CCc1ccc(S(=O)(=O)F)cc1)N1CCCCC1`, the Inhibition % was 12.4%.
The value for `NC(=O)CCN(C(=O)CCl)c1ccccc1` was 67.4%; that for `NC(=O)CN(C1CCCC1)S(=O)(=O)C=Cc1ccccc1` was 7.09%.
The value for `C=CC(=O)NC1COC(C2CC2)C1` (stereo not shown) was 4.28%.
The value for `CCN(c1ccc(C(F)(F)F)c(C#N)n1)C1CCOC1` (stereo not shown) was 8.44%; that for `O=C1CCCc2cc(C(=O)CCl)ccc2N1` was 86.5%.
In the case of `N#Cc1[nH]c2ccccc2c1N`, the Inhibition % amounted to 72.9%.
`O=C(C1CCOCC1)N1CCOC(CS(=O)(=O)F)C1` (stereo not shown): the Inhibition % is reported as 13.3%.
With `CC(=O)c1ccc(NC(=O)CCl)cc1`, the Inhibition % stood at 45.4%.
For `O=S(=O)(F)CCCS(=O)(=O)Nc1ccc(F)cn1` the value was 77.2%.
For the compound `COc1ccc(NC(=O)CCl)cc1S(=O)(=O)N(C)C`, the Inhibition % was determined as 9.41%.
`C=CC(=O)NC1COc2cc(F)cc(F)c21` (stereo not shown): the Inhibition % is on record as 3.21%.
The value for `O=C(CCl)c1cscn1` was 101%.
The value for `CC(C)c1nc2c(n1C)CCN(c1cccnc1C#N)C2` was 87%; that for `Cc1cc(NC(=O)CCl)n(-c2ccccc2)n1` was 29.6%; that for `CCC(=O)N1CCc2cc(C(=O)CCl)ccc21` was 3.43%.
The value for `Cc1nc(C#N)c(NC(=O)CSCC2CCCCO2)o1` (stereo not shown) was 12.5%.
